# Results published in PubChem BioAssay AID623868 (Vanderbilt High Throughput Screening Facility, 2012).
# The whole screen tested about 2,100 compounds, of which about 760 (36%) were called active.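 How the source made its calls: active means thallium-flux fluorescence traces judged by eye to show enhanced or reduced glutamate response, manual score 1 or -1, so both directions (some results past the limit were not filed as active); inactive means the rest, including fluorescent or raised-baseline compounds.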 A selection follows.
# Assay: thallium influx changes without GIRK channels – cell-based, HEK-293 rmGlu8, no GIRK, thallium flux, counter-screen for GIRK activator project, confirmation (AID 623868);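 further: extra codes mark interference with 3 for fluorescent and 4 for baseline rise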
# Conditions: thallium flux fluorescence, at 10 µM, actives lie on both sides, codes: 1 enhancer, -1 blocker, 0 none, thallium stimulus containing EC20 glutamate
row,SMILES,manual score
1,COC(=O)c1onc(C(=O)c2ccccc2)c1C(=O)OC,-1 (active)
2,CCOC(=O)c1ccccc1NC(=O)CSc1nnc(Cc2cccn2C)n1-c1ccc(F)cc1,0 (inactive)
3,O=C(Nc1nc(=O)c2ccccc2s1)c1ccccc1,1 (active)
4,COc1ccc(NC(=O)CSc2nc3ccccc3c(=O)n2CCCN2CCCCC2)c(OC)c1,0 (inactive)
5,CCN(CC)C(=S)NC(=O)c1ccc(Cl)cc1Cl,1 (active)
6,Cc1ccc(Nc2cc(C)nn2-c2nc(C)cc(=O)[nH]2)cc1,1 (active)
7,COc1ccc(NC(=O)C(=O)NNC(=O)c2cccs2)cc1,1 (active)
8,CC(Oc1ccc(Cl)cc1)C(=O)NNC(=S)NC(=O)c1ccco1 (stereo not given),1 (active)
9,O=C(COc1ccccc1)NC(=S)Nc1ccc2c(c1)Cc1ccccc1-2,0 (inactive)
10,c1ccc(-c2nnc3n2NC(c2ccc4c(c2)OCO4)S3)cc1 (stereo not given),1 (active)
11,COC(=O)c1ccc(NC(=O)CSc2nnc(COc3ccccc3)n2C)cc1,3 (inactive)
12,CCCn1c(C)cc(/C=C(\C#N)C(=O)OCC(=O)Nc2cccc(OC)c2)c1C,0 (inactive)
13,Cc1ccccc1C(=O)Nc1ccccc1C(=O)N/N=C\c1ccco1,1 (active)
14,CC(Oc1ccc(Cl)cc1)C(=O)N/N=C/c1ccsc1 (stereo not given),0 (inactive)
15,CC1CC(C)CN(CCCn2c(=S)[nH]c3ccccc3c2=O)C1 (stereo not given),1 (active)
16,CCCCOc1cccc(OCCCC)c1C(=O)Nc1cc(C)on1,0 (inactive)
17,Cc1cc2nc(CCN(C(=S)NCC(C)C)C3CCCC3)[nH]c2cc1C,0 (inactive)
18,Cc1cc([N+](=O)[O-])ccc1NC(=S)NC(=O)Cc1ccccc1,1 (active)
19,Oc1ccc2ccccc2c1N=Nc1ccccn1,1 (active)
20,CCOC(=O)c1cnc(SCC(=O)Nc2nc(C)c(C)s2)nc1N,0 (inactive)
21,COc1ccccc1-c1ccc(NC2CCCC2)nn1,-1 (active)
22,O=C1/C(=C\c2ccccn2)SC(=S)N1Nc1ncc(C(F)(F)F)cc1Cl,0 (inactive)
23,Cc1cc(C)n(-c2ccc(C(=O)OCC(=O)Nc3ccc(Cl)c(S(=O)(=O)N(C)C)c3)cc2)n1,0 (inactive)
24,O=S(=O)(Nc1ccc(S(=O)(=O)Nc2cccc3ccccc23)cc1)c1ccccc1,0 (inactive)
25,CC(C)CN1C(=O)/C(=C/c2cccs2)NC1=S,1 (active)
26,O=C(N/N=C/c1ccc2cccc(OCc3ccccc3)c2n1)c1ccc(Br)cc1,1 (active)
27,CO/N=C(\Cn1ncc(N2CCCC2)c(Br)c1=O)c1ccc(Cl)cc1,0 (inactive)

row,SMILES,manual score
1,CCc1cc(-c2n[nH]c(C)c2-c2nc3ccccc3n2C)c(O)c(CN2CCN(C)CC2)c1O,0 (inactive)
2,CC1(C)Cc2cccc(OCC(=O)Nc3ccccc3N3CCOCC3)c2O1,0 (inactive)
3,O=C1NC(=S)SC1=C1CCCCCC1,1 (active)
4,CCOc1ccc(NC(=O)CCC(=O)c2ccc(-c3ccccc3)cc2)cc1,0 (inactive)
5,COc1ccc(C(C)n2c(C)c3c(C)nnc(C)c3c2C)cc1 (stereo not given),0 (inactive)
6,O=C(NC(=S)Nc1ccc(Cl)cn1)c1cccs1,1 (active)
7,O=C(CCCCn1c(=O)c2ccccc2n(CC(=O)NC2CCCC2)c1=O)NCc1ccco1,0 (inactive)
8,Cc1ccc(C)c(Nc2c([N+](=O)[O-])cc(C(=O)N3CC(=O)Nc4ccccc43)cc2[N+](=O)[O-])c1,0 (inactive)
9,S=C(Nc1ccc(Oc2ccccc2)cc1)NC1CCCC1,0 (inactive)
10,CCCCn1c(-c2csc(C(C)C)c2)n[nH]c1=S,1 (active)
11,C(/C=C/C=C/Nc1ccccc1)=Nc1ccccc1,3 (inactive)
12,CCC(C)c1ccc(NC(=S)Nc2ccc(OC)c(OC)c2)cc1 (stereo not given),0 (inactive)
13,Cc1ccc(CSc2ncnc3c2cnn3-c2ccc(C)cc2)cc1,1 (active)
14,CCCCOC(=O)c1ccc(NC(=S)NC(=O)c2c(Cl)cnn2CC)cc1,1 (active)
15,Cc1cnc(NC(=O)COc2ccccc2Cl)s1,0 (inactive)
16,CN(C)CCNc1nc2c(c(=O)[nH]c(=O)n2C)n1CCCc1ccccc1,0 (inactive)
17,CCCCn1nnc(NC(=S)NC(=O)c2ccc(-c3cccc(Cl)c3Cl)o2)n1,1 (active)
18,COc1ccc(CO/N=C/c2c(C)[nH]c(=O)[nH]c2=O)cc1,0 (inactive)
19,CCOc1ccc(NC(=O)NC23CC4CC(CC(C4)C2)C3)cc1,0 (inactive)
20,CC1CC(=S)Nc2ccccc2N1Cc1ccccc1 (stereo not given),0 (inactive)
21,COc1ccc(Br)cc1CNC(=O)Nc1cccs1,0 (inactive)
22,O=C(c1ccc(Br)o1)N1CCN(c2ccc3nnc(-c4ccc(F)cc4)n3n2)CC1,-1 (active)
23,Clc1ccccc1-c1nnc2sc(-c3ccc4c(c3)OCO4)nn12,0 (inactive)
24,N#CC(c1cccc(Cl)c1)c1ccc2c(C(F)(F)F)cc(C(F)(F)F)nc2n1 (stereo not given),0 (inactive)
25,Fc1ccc2nc(-c3ccccc3)nc(SCc3nnc(-c4ccccc4)o3)c2c1,1 (active)
26,S=c1[nH]cnc2scc(-c3ccccc3)c12,1 (active)
27,Cc1cc(C)c(-n2c(C)cc(/C=C3/NC(=O)NC3=O)c2C)c(C)c1,0 (inactive)

row,SMILES,manual score
1,COc1ccccc1C1=Nn2c(nnc2C2CCCCC2)SC1,0 (inactive)
2,CC1CC(C)CN(C(=S)Nc2ccc(SC(F)F)cc2)C1 (stereo not given),0 (inactive)
3,Cc1ccc(C)c(OCC(=O)Nc2nc3ccc([N+](=O)[O-])cc3s2)c1C,0 (inactive)
4,Cc1cc(NC(=O)Nc2ccccc2)n(-c2ccccc2)n1,0 (inactive)
5,S=C(NCc1ccco1)Nc1ccc(Cl)c(Cl)c1,0 (inactive)
6,O=C(c1ccccc1CCc1ccccc1)N1CCN(c2ccccn2)CC1,0 (inactive)
7,CCC(=O)Nc1nc2ccc3nc(C)sc3c2s1,0 (inactive)
8,Cc1ccccc1-c1nc(CN2CCC(C(=O)NCc3ccco3)CC2)c(C)o1,0 (inactive)
9,CCOc1ccccc1Nc1nnc(Cc2ccccc2Cl)c(=O)[nH]1,0 (inactive)
10,CCn1c(-c2cc(-c3cccc(OC)c3)nc3ccccc23)n[nH]c1=S,0.5 (inactive)
11,CCOC(=O)c1ccccc1NC(=O)CSc1nnc(COc2ccccc2)n1CC,0 (inactive)
12,O=C(CSc1cccc2cccc(Cl)c12)NCc1cccs1,0 (inactive)
13,COC(=O)c1sc(NC(=S)NC(=O)c2ccccc2)nc1C,1 (active)
14,Cc1c(C(=O)N2CCc3ccccc32)oc2c1C(=O)CC(C)(C)C2,0 (inactive)
15,COC(=O)[C@H](Cc1ccccc1)NC(=O)NCCC1=CCCCC1,0 (inactive)
16,C/C(=N\NC(=O)c1ccccc1O)c1ccc(Br)s1,1 (active)
17,CCCCN(CCCC)c1ccc(C(=O)c2ccccc2C(=O)O)c(O)c1,-0.5 (inactive)
18,CCC(C)NC(=O)c1ccccc1NC(=O)Nc1ccccc1 (stereo not given),0.5 (inactive)
19,Cc1ccccc1C(=O)NNC(=S)NC(=O)COc1ccccc1,1 (active)
20,N#Cc1c(N2CCN(C(=O)c3ccccc3)CC2)nc(-c2ccccc2)c2c1CCCC2,0 (inactive)
21,CCN(CC)C(=O)CSc1nnc(NC(=O)CCc2ccccc2)s1,0 (inactive)
22,Fc1ccc(CSc2nc3ccccc3[nH]2)c2ccccc12,0 (inactive)
23,COCCNC(=O)CCCCCn1c(=S)[nH]c2ccccc2c1=O,0 (inactive)
24,CCOC(=O)C(Cc1ccccc1)NC(=O)Cn1nnc(-c2ccccc2)n1 (stereo not given),0 (inactive)
25,COc1cccc(NC(=O)CC2COc3ccccc3O2)c1 (stereo not given),0 (inactive)
26,CCCCn1c(SCC(=O)Nc2ccc(OC)cc2)nc2ccc(N3CCOCC3)cc2c1=O,0 (inactive)
27,COc1cccc(NC(=O)Cn2cc(C#N)c3ccccc32)c1,0 (inactive)

row,SMILES,manual score
1,CCCCn1c(=N)n(CC(O)COc2cccc(C)c2)c2ccccc21 (stereo not given),0 (inactive)
2,CCCCCC(=O)NC(=S)NNC(=O)c1ccc([N+](=O)[O-])cc1,1 (active)
3,CCCn1c(=N)c(C(=O)NCc2ccc3c(c2)OCO3)cc2c(=O)n3cccc(C)c3nc21,0 (inactive)
4,O=c1c2ccccc2[nH]c(=S)n1C1CCCCC1,1 (active)
5,CC(C)(C)NC(=O)C(=O)NNC(=O)COc1ccc(Br)cc1,1 (active)
6,C=CCOn1c(=O)c(-c2cccs2)[n+]([O-])c2ccccc21,3 (inactive)
7,CC(C)c1nc(N2CCOCC2)c(C#N)c2c1CCCC2,0 (inactive)
8,Cc1ccc(-c2n[nH]c(=S)n2/N=C/c2cccs2)cc1,1 (active)
9,CC(C)NC(=S)N/N=C/c1cc(Br)ccc1O,1 (active)
10,O=C(Oc1ccccc1C(=S)N1CCCCC1)c1cc([N+](=O)[O-])cc([N+](=O)[O-])c1,0 (inactive)
11,CC(CCc1ccccc1)NC(=O)N1CCOCC1 (stereo not given),0 (inactive)
12,CCOC(=O)N1CCN(C(=O)CSc2nc3c(c(=O)n2-c2ccccc2OC)SCC3)CC1,-1 (active)
13,COc1cc(OC)c(-c2c3cc(O)c(=O)cc-3oc3cc(O)c(O)cc23)cc1OC,3 (inactive)
14,CCCCn1c(=O)[nH]c2nc3cc(N)ccc3nc2c1=O,3 (inactive)
15,Cc1ccc2nc(NCc3ccccc3)[nH]c2c1,0 (inactive)
16,Cc1cccc(NC(=O)NC(=S)NC(=O)c2ccccc2)c1,1 (active)
17,c1cn(CC2(Cn3ccnc3)COC2)cn1,0 (inactive)
18,O=c1[nH]c(SCc2ccccc2Cl)nc2c1CCCC2,0 (inactive)
19,Nc1nc(Nc2ccccc2)nc(NCc2ccco2)c1[N+](=O)[O-],0 (inactive)
20,CCc1ccc2c(c1)c(N=NC1=NC(=O)CS1)c(O)n2CC,1 (active)
21,O=C1CCC(/C=C/c2ccccc2)=NN1Cc1ccc(Cl)c(Cl)c1,0 (inactive)
22,Cc1ccc(OCC(=O)Nc2ccc(C)c(S(=O)(=O)N3CCCCC3)c2)c([N+](=O)[O-])n1,0 (inactive)
23,COc1ccccc1N1CCN(C(=O)CCn2c(=O)[nH]c3ccsc3c2=O)CC1,0 (inactive)
24,Cc1cc(C)c2oc(-c3ccc(C)c(NC(=S)NC(=O)c4cccs4)c3)nc2c1,1 (active)
